Apoferritin bind – candidate novel general anesthetic via apoferritin binding | P02791 | apoferritin/1-aminoanthracene competitive binding, fluorescence | Potency, µM (series often up to 77.5 µM), most hits filed as inhibitors | actives 0.074% (n = 350,000) | AID 485281; note: nearly all actives have a fitted effect of over 20% in size
Target sequence (P02791 2-175 limits assumed): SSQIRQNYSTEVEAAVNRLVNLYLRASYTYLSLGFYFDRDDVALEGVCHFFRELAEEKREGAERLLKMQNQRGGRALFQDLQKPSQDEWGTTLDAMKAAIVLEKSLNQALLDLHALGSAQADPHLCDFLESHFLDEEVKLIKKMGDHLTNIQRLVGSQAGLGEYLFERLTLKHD
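Concentration-response curves derived by four-parameter Hill fitting of normalized fluorescence, where compounds displaced 1-AMA from 10 uM horse apoferritin following a brief 10 min room-temperature incubation; propofol titration acted as positive control.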
PKM2 act – increases activity of human pyruvate kinase M2; P14618; purified PKM2, Kinase-Glo ATP luminescence, activation; response scale: 0% is enzyme alone, no compound; Potency, µM (titrated, usually from 57.5 µM), most hits filed as activators; actives 0.34% (n = 260,000); AID 1631; note: nearly all actives have a fitted effect of over 55% in size
Target sequence (P14618 whole entry, looked up): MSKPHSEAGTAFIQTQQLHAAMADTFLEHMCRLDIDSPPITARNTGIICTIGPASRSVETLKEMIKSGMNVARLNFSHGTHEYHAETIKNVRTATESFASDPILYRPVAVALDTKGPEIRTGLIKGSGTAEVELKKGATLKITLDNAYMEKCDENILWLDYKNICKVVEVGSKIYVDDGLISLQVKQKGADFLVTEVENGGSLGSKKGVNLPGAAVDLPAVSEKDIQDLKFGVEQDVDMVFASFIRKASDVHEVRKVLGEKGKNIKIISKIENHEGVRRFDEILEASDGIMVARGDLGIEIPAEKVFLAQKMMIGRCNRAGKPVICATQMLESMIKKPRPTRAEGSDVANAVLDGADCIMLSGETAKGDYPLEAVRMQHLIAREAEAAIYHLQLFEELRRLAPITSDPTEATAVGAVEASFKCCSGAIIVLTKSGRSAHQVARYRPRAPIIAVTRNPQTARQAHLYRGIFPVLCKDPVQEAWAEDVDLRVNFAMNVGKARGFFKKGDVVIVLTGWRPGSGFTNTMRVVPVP
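hPK-M2, >95% pure; 0.1 mM ADP / 0.5 mM PEP final; imidazole pH7.2 buffer w/ 7 mM MgCl2, 50 mM KCl; 1 h RT; Kinase-Glo lum. Intermediate enzyme activity for dual inhibitor/activator qHTS.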
GALK inhibitor – galactokinase (human) inhibition; Potency, µM (series often up to 57.5 µM), usual class: inhibitors; P51570; Purified GALK, Kinase-Glo residual ATP luminescence; actives 0.007% (n = 270,000)
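GALK at 5 nM final was combined with compound, 35 uM ATP and 100 uM galactose in HEPES pH8.0 with MgCl2 and DTT. The reaction ran one hour at room temperature before luminescent ATP detection.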
TrxR1 inh – blocks rat thioredoxin reductase 1 | O89049 | recombinant rTrxR1, NADPH fluorescence consumption, selenite substrate | Potency, µM (top dose mostly 114 µM), actives largely listed as inhibitors | actives 1% (n = 390,000); note: nearly all actives have a fitted effect of over 65% in size
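Rat TrxR1 (90 nM in the dispensed reagent) was pre-reduced with 400 uM NADPH for 5 min at room temperature, then incubated with compound for 15 min. After 400 uM selenite was added, NADPH fluorescence (Ex 340/Em 450 nm) was followed for 8 min.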
IDH1 R132H inh – inhibitors of human mutant IDH1 R132H | IDH1-R132H enzyme, NADPH consumption, diaphorase/resazurin fluorescence | actives 0.093% (n = 390,000) | Potency, µM (doses to about 76.6 µM), usual class: inhibitors | AID 602179 | O75874; note: nearly all actives have a fitted effect of over 65% in size
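IDH1-R132H (0.5 ug/mL dispensed) in pH 7.5 Tris buffer was preincubated 30 min with compound, then given a substrate mix of 0.016 mM NADPH and 2 mM alpha-KG for 80 min at room temperature; remaining NADPH was read by diaphorase/resazurin fluorescence.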
TrxR1 substrate – is turned over as a substrate by rat TrxR1. O89049. purified TrxR1 substrate turnover, NADPH consumption readout. Potency, µM (titrated, usually from 114 µM). actives 0.01% (n = 390,000). AID 588456; note: nearly all actives have a fitted effect of over 50% in size
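Rat TrxR1, dispensed at 90 nM, was prereduced with 400 uM NADPH (final) for 5 min at ~22 deg C, then incubated with compound 15 min before 400 uM selenite. A first-read NADPH fluorescence drop versus no-compound background flagged substrates.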
Of the large screens only hits and unclear results are named; the others gave an inactive call. A selection: hits, their analogues and other compounds. The true share with any hit is near 1.3%. Calls come from the whole dose curve; as a rule, active = well fitted curve in the direction sought with a large enough effect; inconclusive = small, poorly fitted or top-dose-only effect, or another doubt; inactive = no such curve, though single readings can be large; an effect the other way counts as inactive or inconclusive.

O=C(/C=C/c1ccco1)N(Cc1cccc(Br)c1)C1CCS(=O)(=O)C1 (configuration not stated)	TrxR1 inh 10µM (no result: GALK inhibitor)
Oc1ccc(NCc2ccccc2OCc2ccc(Cl)cc2)cc1	Apoferritin bind inconclusive, TrxR1 inh 79µM (no result: PKM2 act, GALK inhibitor)
CCOP(=O)(OCC)C(C#N)=C1SCN(c2ccc(Cl)cc2)CS1	TrxR1 inh 12.6µM
C/C(CCc1oc2ccc(Cl)cc2c1-c1ccc(C)o1)=N\O	TrxR1 inh 10µM
CCCCNC(=O)Nc1ccnn1C1CCCCC1	PKM2 act 4µM
CC(C)(C)n1ncc2c(=O)n(Cc3ccc(OC(F)(F)F)cc3)cnc21	none (no result: Apoferritin bind, PKM2 act, GALK inhibitor, IDH1 R132H inh)
COc1ccc(C)cc1NC(=O)CSc1ccc(-c2ccco2)nn1	TrxR1 inh 16µM
CCc1nn(CC(=O)NCCOC)c(=O)c2cc3cc(F)ccc3n12	none (no result: PKM2 act, GALK inhibitor)
CCN(C(=O)c1sc2nc3n(c(=O)c2c1C)CCCC3)c1ccccc1F	none (no result: PKM2 act, GALK inhibitor)
O=C(CSc1ccc(-c2ccco2)nn1)NCc1ccc(Cl)cc1	TrxR1 inh 28µM
Cc1ccc(Cn2c(C)c3cnn(CC(=O)N4CCN(c5ccc(F)cc5)CC4)c(=O)c3c2C)cc1	none (no result: PKM2 act, GALK inhibitor)
CCOc1cc(CNc2ccc(O)cc2)ccc1OCc1ccc(Cl)cc1	Apoferritin bind inconclusive, TrxR1 inh 50µM (no result: PKM2 act, GALK inhibitor)
O=c1c(C(c2c(O)nc3n(c2=O)CCS3)c2cccc3ccccc23)c(O)nc2n1CCS2	TrxR1 inh 11µM
Cc1ccccc1CSc1cn(CC(=O)N2CCCC2)c2ccccc12	none (no result: PKM2 act, GALK inhibitor)
Cc1ccc(CNC(=O)C2c3ccccc3C(=O)N3CCc4ccccc4C23)o1 (configuration not stated)	PKM2 act 10µM, TrxR1 inh 1.8µM
O=c1c(C(c2ccc(O)cc2)c2c(O)nc3n(c2=O)CCS3)c(O)nc2n1CCS2	TrxR1 inh 3.2µM
COc1cccc(NC(=O)CN(C)CC(=O)Nc2ccc(Cl)cc2[N+](=O)[O-])c1	Apoferritin bind inconclusive, PKM2 act 3.2µM
Cc1ccc(S(=O)(=O)N2CCN(c3nc(-n4c(=O)[nH]c5ccccc54)nc4ccccc34)CC2)cc1	none (no result: Apoferritin bind, PKM2 act, GALK inhibitor, IDH1 R132H inh)
CCN(CC)CCN1C(=O)C(O)=C(C(=O)c2cccs2)C1c1ccc(C)o1 (configuration not stated)	TrxR1 inh 16µM
Clc1ccc(CSc2nnc(-c3cccnc3)n2Cc2ccco2)c(Cl)c1	PKM2 act inconclusive, TrxR1 inh 40µM
COc1ccc(C(C)NC(=O)c2ccccc2)cc1 (configuration not stated)	none
CC(=O)c1cccc(NC(=O)CSc2ccc(-c3ccco3)nn2)c1	Apoferritin bind inconclusive, TrxR1 inh 11µM
Cc1ccc(C(=O)C2=C(O)C(=O)N(c3ncccn3)C2c2cccc(Cl)c2)o1 (configuration not stated)	PKM2 act 6.3µM (no result: TrxR1 inh, IDH1 R132H inh, TrxR1 substrate)
C[N+]1(CC(=O)c2ccccc2)CCc2ccccc2C1 (configuration not stated)	none (no result: Apoferritin bind, PKM2 act, GALK inhibitor, IDH1 R132H inh)
O=C(CSc1nnc(Cc2cccs2)n1Cc1ccco1)Nc1cc(Cl)cc(Cl)c1	TrxR1 inh inconclusive
CN1CCc2cccc3c2[C@H]1Cc1ccc(O)c(O)c1-3	PKM2 act inconclusive, TrxR1 inh 22µM
COc1cc2[nH]c3c(Cl)ncnc3c2cc1OC	none
CCn1c(SCC(=O)Nc2cc(C)ccc2F)nnc1-c1ccccc1O	none (no result: PKM2 act, GALK inhibitor)
COc1ccc(/C(O)=C2/C(=O)C(=O)N(CCN3CCOCC3)C2c2ccccn2)cc1 (configuration not stated)	TrxR1 inh 50µM
COc1ccc(C(=O)/C=C/C(=O)N(Cc2ccc3c(c2)OCO3)C(C(=O)NC2CCCCC2)c2ccncc2)c(O)c1 (configuration not stated)	none (no result: GALK inhibitor)
Cc1cc(S(=O)(=O)NCc2ccco2)c(C)cc1Cl	TrxR1 inh 71µM
COc1cc(/C=C2\C=Cc3ccccc32)ccc1N(C)C	none (no result: Apoferritin bind, PKM2 act, GALK inhibitor, IDH1 R132H inh)
Clc1ccc(-c2nnc(-c3ccco3)nc2N2CCCCC2)cc1	TrxR1 inh 6.3µM
COc1cccc(-c2noc(-c3cc(C(C)C)[nH]n3)n2)c1OC	none (no result: PKM2 act, GALK inhibitor)
c1ccc(-c2nc3nc4ccccc4nc3n2Cc2ccco2)cc1	Apoferritin bind inconclusive, TrxR1 inh 32µM
Cc1ccc(N2CCN(C(=O)C3CCN(S(=O)(=O)c4ccc5c(c4)oc(=O)n5C)CC3)CC2C)cc1 (configuration not stated)	none (no result: PKM2 act, GALK inhibitor)
C(=C\c1ccco1)/C=N/n1cnnc1	TrxR1 inh 22µM
Cc1cccc(CC(=O)NCCc2csc(-c3ccc(C(F)(F)F)cc3)n2)c1	none (no result: PKM2 act, GALK inhibitor)
Cc1ccc(NC(=O)C2CCCN(c3cnccn3)C2)cc1Cl (configuration not stated)	none (no result: PKM2 act, GALK inhibitor)
O=C(COc1ccc(S(=O)(=O)N2CCc3ccccc32)cc1Cl)NCc1ccccn1	PKM2 act 16µM
CCn1c(SCC(=O)Nc2ccc(C)cc2Br)nnc1-c1nonc1NC(C)=O	none (no result: PKM2 act, GALK inhibitor)
O=C(Oc1ccc2c(=O)c(Cl)coc2c1)c1cccnc1	TrxR1 inh 13µM
CC(C)(C)n1ncc2c(=O)n(Cc3cccc(Oc4ccccc4)c3)cnc21	none (no result: Apoferritin bind, PKM2 act, GALK inhibitor, IDH1 R132H inh)
O=c1c(C(c2ccc(O)cc2)c2c(O)nc3n(c2=O)CCCS3)c(O)nc2n1CCCS2	TrxR1 inh 3.5µM
COc1ccc(N2CCN(C(CNC(=O)c3c(F)cccc3F)c3ccc4c(c3)OCO4)CC2)cc1 (configuration not stated)	none (no result: PKM2 act, GALK inhibitor)
O=C(CSc1nc2ccccc2c(=O)[nH]1)c1ccc(O)c(O)c1	TrxR1 inh 50µM
COc1cc(C2c3c(-c4ccccc4O)n[nH]c3C(=O)N2Cc2ccncc2)ccc1O (configuration not stated)	none (no result: PKM2 act, GALK inhibitor)
O=C(CSc1nnc(-c2ccncc2)n1Cc1ccco1)Nc1ccccc1Cl	none
Cc1ccc(N=C2NC(=O)/C(=C/C=C/c3ccco3)S2)cc1	Apoferritin bind inconclusive, TrxR1 inh 44.7µM
O=C(NCc1cccnc1)c1cc(-c2ccco2)on1	PKM2 act 22µM, TrxR1 inh inconclusive
CCOC(=O)c1ccc(NC(=O)/C=C/c2cccs2)cc1	Apoferritin bind inconclusive, TrxR1 substrate 79µM
O=C(NC1CCCC1)C(c1ccc(F)cc1)N(Cc1ccc(F)cc1)C(=O)CCl (configuration not stated)	TrxR1 inh 40µM
CCOc1ccc2c(c1)n([O-])c1c([n+]2=O)CCCC1	TrxR1 inh 50µM
Cc1c(C(c2cccc(O)c2)c2c(C)n(C)n(-c3ccccc3)c2=O)c(=O)n(-c2ccccc2)n1C	none
COc1cc(OC)c(OC)cc1/C=C/c1ccc2ccccc2[n+]1C	none (no result: Apoferritin bind, PKM2 act, GALK inhibitor, IDH1 R132H inh)
Cc1nc(Oc2ccccc2)c2ccccc2n1	none
c1ccc2c(c1)ccc1nnc(SCc3ccc4c(c3)OCCO4)n12	PKM2 act 22.4µM
CCCn1c(N)c(C(=O)CSc2nc(C)cs2)c(=O)n(C)c1=O	PKM2 act 15.8µM

Bioassay records as filed in PubChem.
